Laboratory results: PubChem BioAssay AID1030 (National Center for Advancing Translational Sciences (NCATS), 2008)
“And” between values parts separate entries of the source, which are not always exact repeats. Equal values may be shown once. The campaign covered roughly 220,000 compounds. About 16,000 (7.3%) were called active. Roughly 25% stayed inconclusive and do not appear here. This excerpt belongs to a sample that is enriched for actives. A number with no mark means an inactive call. Calls come from the whole dose curve; as a rule, active = well fitted inhibition curve with a large enough effect (not every such curve was filed as active); inconclusive = small, poorly fitted or top-dose-only effect, or another doubt; inactive = no such curve, though single readings can be large or run the other way.

molecular target: Aldehyde dehydrogenase 1A1 (Homo sapiens) (UniProt P00352); assay: qHTS Assay for Inhibitors of Aldehyde Dehydrogenase 1 (ALDH1A1); settings: Purified ALDH1A1, NADH fluorescence, propionaldehyde substrate; series mostly up to 75.3 µM; activity, negative = inhibition: at the top concentration;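 for activity, negative = inhibition: plate controls were no enzyme wells and a reference inhibitor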
Potency is the fitted concentration of half-maximal effect.

Chain of Aldehyde dehydrogenase 1A1 (Homo sapiens) (P00352 whole entry, looked up): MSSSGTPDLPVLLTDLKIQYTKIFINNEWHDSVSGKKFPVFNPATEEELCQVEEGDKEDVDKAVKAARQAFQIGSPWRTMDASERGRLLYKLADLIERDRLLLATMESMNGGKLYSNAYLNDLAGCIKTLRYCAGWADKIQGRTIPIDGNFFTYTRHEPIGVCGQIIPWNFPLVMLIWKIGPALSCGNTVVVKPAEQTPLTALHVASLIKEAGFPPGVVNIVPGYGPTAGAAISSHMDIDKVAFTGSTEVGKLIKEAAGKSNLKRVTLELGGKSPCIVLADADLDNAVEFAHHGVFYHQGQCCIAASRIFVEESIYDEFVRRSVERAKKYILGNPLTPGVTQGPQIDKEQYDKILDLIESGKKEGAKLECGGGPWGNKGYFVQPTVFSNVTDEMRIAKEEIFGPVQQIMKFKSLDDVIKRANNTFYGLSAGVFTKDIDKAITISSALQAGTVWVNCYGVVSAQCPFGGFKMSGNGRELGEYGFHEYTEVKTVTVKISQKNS

SMILES	activity, negative = inhibition	Potency
Cc1ccc(S(=O)(=O)N2CCC(C(=O)NCC3CCCO3)CC2)cc1 (stereo not drawn)	15.3%	
O=c1cc(-c2ccccc2)nc(N2CCCCC2)[nH]1	-8.51%	
CCOc1cccc(-n2nnnc2-c2ccc(OC)cc2)c1		25.1 µM (active)
Fc1ccc(Cn2nnnc2C(c2cccs2)N2CCCCCC2)cc1 (stereo not drawn)		7.94 µM (active)
Cc1[nH]c2ccccc2c1-c1ccc(Cl)nn1	-5.07%	
O=C(O)CS/C(=C\c1ccc(F)cc1)c1nc2ccccc2s1	9.19%	
COc1ccccc1-c1noc(CSc2nc(C)cc(=O)[nH]2)n1	3.99%	
COc1cc(/C=N/O)cc(Br)c1OS(=O)(=O)c1ccc(C)cc1		1.58 µM (active)
Cc1nnc(SCC(=O)N2CCc3ccccc3C2)s1	-3.58%	
CC1CC(=O)Nc2ccccc2N1S(=O)(=O)c1cccs1 (stereo not drawn)	6.68%	
CCCCCCCCc1c(O)nc(-n2[nH]c(C)c(CCO)c2=O)[nH]c1=O	5.41%	
O=C(COc1ccc2c(C(F)(F)F)cc(=O)oc2c1)Nc1ccc2c(c1)OCCO2	-0.303%	
CCCCCCCCC(=O)NCCOc1ccccc1	3.47%	
O=C(N/N=C\c1ccc(Br)cc1)c1ccc(Cn2cccn2)o1	1.46%	
COc1ccc(-c2ccc(CNCCCN3CCOCC3)o2)cc1Cl	6.17%	
O=C1/C(=C\c2cccnc2)CN(Cc2ccccc2)C/C1=C\c1cccnc1		7.94 µM (active)
C=CC(=O)c1ccc2ccccc2c1		11.2 nM (active) and 100 nM (active)
CCCC[C@@H]1C[C@H]1C(NC(=O)c1ccco1)c1ccc(C(=O)OC)cc1 (stereo partly drawn)		22.4 µM (active)
C=CCn1c(COc2ccccc2C)nnc1SCC(=O)O	-4.73%	
CC(C)C(=O)NCc1cc(-c2ccc(Cl)cc2)no1	14.5%	
COC(=O)c1c(NC(=O)c2cccs2)sc2c1CCCC2	5.12%	
Cc1ccc(Cc2cnc(NC(=O)/C(C#N)=C/c3ccc(-c4cccc([N+](=O)[O-])c4)o3)s2)cc1	0.468%	

SMILES	activity, negative = inhibition	Potency
COc1ccccc1N1CCN(C(=O)c2ccc(Cl)c(S(=O)(=O)N3CCCC3)c2)CC1	0.0267%	
C=CCn1c(=O)c2ccccc2n2c(SCC(=O)N3CCCc4ccccc43)nnc12		4.47 µM (active)
Cc1nnc(SCC(=O)N2CCc3ccccc32)n1-c1ccccc1	0.566%	
Cc1ccc(C(=O)OC(C)CN2CCOCC2)cc1 (stereo not drawn)	0.589%	
O=C(NCCc1ccc(F)cc1)c1n[nH]c2ccccc12	-2.4%	
O=C(CN1CCOCC1)Nc1cc(Cl)ccc1Cl	-0.628%	
COc1ccc2nccc(C(=O)O)c2c1	9.43% [at 20.9 µM]	
C/C(=N\OCC(=O)Nc1ccc(Br)cc1)c1cccs1	3%	
COc1ccc(NC2=CC(=S)NC(C)(C)C2)cc1	1.47%	
CC(N)(C(=O)O)c1ccc(-c2nn[nH]n2)cc1 (stereo not drawn)	-9.71%	
O=C(c1cccc(F)c1)N1CCC(O)(c2cccnc2)CC1	-1.82%	
CC1CC(C)CN(CCC(=O)Nc2ccc3c(c2)CCC3)C1 (stereo not drawn)	-9.83%	
CCOc1cc(/C=N/O)cc(Br)c1OC	7.31%	
COc1ccc(-c2c(C)cc3oc(=O)cc(-c4ccccc4)c3c2C)cc1F	1.38%	
COc1ccc(C2=CC(c3cccc(OC)c3)n3nnnc3N2)cc1 (stereo not drawn)	3.52%	
COc1ccc(-n2c(O)c(C=NCC(c3ccco3)N3CCCC3)c3ccccc3c2=O)cc1OC (stereo not drawn)	-15%	
O=C(Cn1c(=S)nc2ccccn21)N1CCc2ccccc2C1	-9.63%	
Cc1ccc(SCc2cc(=O)[nH]c(N3CCCCC3)n2)cc1	3.1%	
CCOc1ccc(N2C(=O)CC(N(CCc3ccc(OC)c(OC)c3)C(=S)Nc3ccccc3)C2=O)cc1 (stereo not drawn)	4.94%	
O=C1CCCN1CCCNC(=S)Nc1ccc(F)c(Cl)c1	-2.84%	
CCNC(=O)COc1cc(C)c(Br)c(C)c1	10%	
COc1ccccc1C(=O)NNC(=O)c1ccc(NC(=O)c2ccccc2)cc1	-6.22%	

SMILES	activity, negative = inhibition	Potency
FC(F)(F)c1cccc(-c2nc(COc3ccc(Cl)cc3Cl)no2)c1	6.34%	
COc1ccccc1C(=O)NN1C(=O)C2C3C=CC(O3)C2C1=O (stereo not drawn)		20 µM (active)
COc1ccc(NC(=S)NCC2CCN(c3ccc(OC)cc3)C2)cc1 (stereo not drawn)		35.5 µM (active)
Cc1ccc(S(=O)(=O)N2CCOCC2)cc1NC(=O)CSc1nnc(N)s1	4.41%	
CNC(=S)N/N=C/c1ccc(N2CCOCC2)s1		8.91 µM (active)
COc1ccc(C(=O)Nc2ccc(N3CCC(C)CC3)cc2)cc1Br	10.6%	
CCOc1ccc(/C=C(/NC(=O)c2ccccc2)C(=O)NCCC(=O)O)cc1	3.16%	
CCOc1cc(CNn2c(C)nnc2SCC(=O)NC(C)(C)C)ccc1OCC(=O)NC(C)(C)C	8.98%	
CCOC(=O)c1sc(-c2cccc([N+](=O)[O-])c2)cc1N	4.95%	
CC1CCN(C(=O)c2ccc(S(=O)(=O)Cc3cc(F)ccc3F)c([N+](=O)[O-])c2)CC1		7.08 µM (active)
CCC(C(=O)OCC(=O)Nc1ccccc1-c1ccccc1)c1ccccc1 (stereo not drawn)	-5.66%	
Cc1ccc(-n2ncc3c(=O)n(-c4ccc(C)c(C)c4)c(-c4ccco4)nc32)cc1		25.1 µM (active)
CC(=O)c1cnc(-c2ccccc2)s1	-9.73%	
Cc1nnc(SCC2=C(C(=O)O)N3C(=O)C(NC(=O)Cn4nc(C)c(Cl)c4C)C3SC2)s1 (stereo not drawn)	3.56%	
COc1ccc(S(=O)(=O)N(C)C)cc1NC(=O)CSc1ncccn1	-2.21%	
COC(=O)Cc1csc(Nc2c(C)n(C)n(-c3ccccc3)c2=O)n1	11.6%	
COc1cccc(C(=O)Nc2nc3ccc(S(C)(=O)=O)cc3s2)c1	-1.22%	
COC(=O)c1cccnc1NC(=S)NC(C)C	1.85%	
C/C(=N\NC(=O)C(N)=O)c1ccc2c(c1)OCCO2	12.7%	
COc1ccccc1CSc1nc2ccccc2[nH]1	4.43%	
O=C(COC(=O)c1ccc(Cl)nc1)NCc1ccc2c(c1)OCO2	0.469%	
C=CCOCCN(C)C1=NS(=O)(=O)c2ccccc21	11.4%	

SMILES	activity, negative = inhibition	Potency
COc1ccc(C2(CNC(=O)Cc3ccc(OC)c(OC)c3)CCCC2)cc1	5.66%	
O=C1CN(C(=O)COC(=O)c2cnc(Cl)c(Cl)c2)c2ccccc2N1		1.26 µM (active)
CC(Nc1ccccc1)c1cccnc1 (stereo not drawn)	7.63%	
Cc1c(NC(=S)Nc2ccccc2)c(=O)n(-c2ccccc2)n1C	-0.293%	
CCOC(=O)c1nn(-c2cccc(C)c2)cc1C(=O)c1ccccc1		5.01 µM (active)
CCCCN(CC)C(=O)c1ccc2c(c1)OCO2	-5.91%	
Cc1ccc(S(=O)(=O)N(C)C)cc1NC(=O)COC(=O)C1COc2ccccc2O1 (stereo not drawn)	-0.617%	
O=C(O)C1C2C=CC(C2)C1C(=O)N1CCN(CCO)CC1 (stereo not drawn)	6.75%	
O=C(Nc1cccc2ncccc12)c1ccc(-c2ccc(Cl)cc2Cl)o1	12.5%	
O=C(O)c1ccccc1-c1ccccc1C(=O)Nc1nccs1	-6.84%	
N#C/C(=C(\O)C(F)(F)F)c1nnc2n1CCCCC2		4.47 µM (active)
CSc1ccccc1NC(=O)CN(C)CC(=O)Nc1ccc(Cl)cc1[N+](=O)[O-]	-2.42%	
COCCCN1C(=O)C(=O)/C(=C(/O)c2ccc3c(c2)CC(C)O3)C1c1cccnc1 (stereo not drawn)		39.8 µM (active)
COc1ccc(/C=C/NC(=O)Cc2ccc(OC)c(OC)c2)cc1	8.87% [at 13.5 µM] and 1.01% [at 13.5 µM]	
Cn1c(N)cc(-c2ccc(F)cc2)c(C#N)c1=O	-6.05%	
O=C(c1ccccc1)c1ccc(OC(=O)N2CCCC2)cc1	-4.99%	
Fc1cc(Br)ccc1NC(=S)Nc1cccnc1	4.56%	
COc1ccc(-c2nc(CN3CCN(c4ncccn4)CC3)c(C)o2)cc1C	7.29%	
O=C(COc1ccccc1[N+](=O)[O-])NC1CC1	-0.186%	
CN1CCN(C(=O)CCc2ncc(C(F)(F)F)cc2Cl)CC1	3.64%	
CC1Cc2ccccc2N1C1=CC(=O)CC(C)(C)C1 (stereo not drawn)	-16.2%	
CCOC(=O)/C(=N\Nc1ccccc1Cl)N(C)C1CCS(=O)(=O)C1 (stereo not drawn)	8.1%	

SMILES	activity, negative = inhibition	Potency
O=C(CC1NCCNC1=O)Nc1cc(Cl)cc(Cl)c1 (stereo not drawn)	1.99%	
Cc1c(C=O)c2ccccc2n1CC(=O)O	2.12%	
C/C(=N\N1CCN(Cc2ccc(C)cc2)CC1)c1ccco1	2.4%	
O=C(CSc1ncnc2c1nnn2Cc1ccc(F)cc1)NC1CCCC1	5.38%	
CCOC(=O)c1c(C)nn(-c2ncccc2NC(=O)CCC(=O)O)c1C	5.83%	
COc1ccc(NC(=O)c2sc(N)nc2-c2ccccc2)cc1	7.79%	
Fc1cccc(Cl)c1CSc1ccc(-c2ccco2)nn1		20 µM (active)
CC(C)(C)c1ccc(/C=C/C(=O)NC2CCS(=O)(=O)C2)cc1 (stereo not drawn)	-11.6%	
Cc1ccc(S(=O)(=O)N/N=C\c2cc3c(cc2[N+](=O)[O-])OCO3)cc1		1.26 µM (active)
NC(=O)C[n+]1cccc(C(N)=O)c1	2.11%	
c1ccc2nc(C3=NCCN3)cnc2c1	-9.53%	
CN(C)S(=O)(=O)Oc1ccccc1C(=O)Nc1ccccc1Cl	8.77%	
CCn1c(=O)cc(SCC(=O)NCCC2=CCCCC2)c2ccccc21		14.1 µM (active)
Cc1coc2c(O)cc3c(c12)OC1(N2CCCCC2)C(=O)NCCCC31 (stereo not drawn)		20 µM (active)
O=C(COc1ccc(S(=O)(=O)N2CCCCC2)cc1)NCc1ccccn1	-3.55%	
CCn1c(=S)[nH]c2sc3c(c2c1=O)CCCCC3		22.4 µM (active)
c1ccc2c(CSCc3nc4ccccc4[nH]3)cccc2c1	10.2%	
S=c1[nH]nc(NCCc2ccccc2)s1		12.6 µM (active)
COC(=O)c1sc(C(F)(F)F)c(-c2ccccc2)c1S(=O)(=O)N(C)C	1.08%	
O=C(COC(=O)CNC(=O)c1ccco1)Nc1ccc(F)cc1	5.83%	
